Screening data deposited in PubChem BioAssay by National Center for Advancing Translational Sciences (NCATS).
Only some compounds are listed: those with a hit (about 7.9% of all), similar ones and a draw of the others.
Marburg entry inh – blocks Marburg virus binding to or entry into cells; Marburg virus pseudotyped entry inhibition, cell reporter; Potency, µM (series often up to 37.8 µM), usual class: inhibitors; 1.8% of 300,000 active; calls by dose curve; tested in HEK293 cells
FMDV antiviral – foot and mouth disease virus antiviral activity; Potency, µM (titrated, usually from 57.9 µM), most hits filed as inhibitors; AID 1159524; 1.2% of 410,000 active; FMDV antiviral cell-based qHTS; calls by dose curve; tested in HEK293T cells; further: read-out not given here; nearly all actives have a fitted effect of over 45% in size
HCMV inh – human cytomegalovirus inhibition | AID 1259415 | activity change, negative = inhibition, % at 57.5 µM | HFF cells, HCMV-luciferase reporter, 72 h; hits give low values | 4.5% of 410,000 active; in the data active means activity change below about -60%; inconclusive means no clear call, values can overlap the other calls; inactive means above about -39%
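Two compound doses tested in HFFs infected with HCMV-luciferase, MOI 1 PFU/cell, 72 h at 37C. Lysate luminescence read with OneGlo; data normalized against buffer-only and 10uM Salinomycin inhibitor controls.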
HCV inhibitor – inhibitors of hepatitis C virus infection. Huh7.5.1 HCVcc-Cre infection, luciferase reporter, 44 h. Potency, µM (highest dose often 41.8 µM), most hits filed as inhibitors. 3.4% of 340,000 active
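Cells (1,000/well) were plated 4 h before compound, then infected with HCVcc-Cre virus (~0.5 moi). After 44 h further culture, infection was read as luciferase luminescence following a 15 min substrate incubation at room temperature.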
Lassa entry inh – inhibitors of Lassa virus binding or cell entry. 1.2% of 300,000 active. Lassa virus pseudotype entry inhibition, cell reporter. AID 540256. Potency, µM (top dose mostly 37.9 µM), actives largely listed as inhibitors; calls by dose curve; tested in HEK293 cells; further: nearly all actives have a fitted effect of over 50% in size
G2M arrest HeLa – causes HeLa cells to arrest in G2/M phase; HeLa cell cycle G2/M arrest, Hoechst DNA content imaging; Potency, µM, most hits filed as inhibitors; shares compounds with Marburg entry inh; 60% of 25 active
WI-38 tox – WI-38 cytotoxicity of perinucleolar compartment inhibitors. shares compounds with Marburg entry inh. WI-38 normal lung fibroblasts, ATPLite luminescence ATP viability, 24 h. Potency, µM (highest dose often 46.1 µM), most hits filed as inhibitors. 120 tested, under 10 active. AID 2729
PNC inh conf – confirmation of perinucleolar compartment assembly inhibitors; shares compounds with Marburg entry inh; Potency, µM (series often up to 46.1 µM), actives largely listed as inhibitors; PC3M PTB-GFP, PNC prevalence imaging, 16 h; 50% of 120 active; AID 2730
PC3M caspase – activates caspase 3/7 in PC3M cells in PNC counter-screen. shares compounds with Marburg entry inh. PC3M-GFP caspase 3/7 activation, luminescence, 24 h. activity change, positive = activation, % at 46.1 µM. 120 tested, under 10 active. AID 2731
Of the large screens only hits and unclear results are named; the others gave an inactive call (follow-up assays come after a bar, where shown). Unless noted, the call rests on the fitted dose curve; in most records, active means well fitted curve in the direction sought with a large enough effect; inconclusive means small, poorly fitted or top-dose-only effect, or another doubt; inactive means no such curve, though single readings can be large; an effect the other way counts as inactive or inconclusive.

CC[C@@H](C)[C@@H](N)C1=N[C@H](C(=O)N[C@@H](CC(C)C)C(=O)N[C@@H](CCC(=O)O)C(=O)N[C@@H](C(=O)N[C@@H]2CCCCNC(=O)[C@@H](CC(N)=O)NC(=O)[C@@H](CC(=O)O)NC(=O)[C@@H](Cc3cnc[nH]3)NC(=O)[C@@H](Cc3ccccc3)NC(=O)[C@@H]([C@H](C)CC)NC(=O)[C@@H](CCCN)NC2=O)[C@@H](C)CC)CS1	none (no result: Marburg entry inh, HCMV inh, HCV inhibitor, Lassa entry inh)
O=C(N/N=C/c1cc2c3c(c1O)CCCN3CCC2)c1ccccc1O	Marburg entry inh 1.46µM, HCMV inh -99.9, HCV inhibitor 3.16µM, Lassa entry inh 1.3µM | WI-38 tox inactive | PNC inh conf inconclusive | PC3M caspase inactive
O=S(=O)(Nc1cc(Sc2cccc3cccnc23)c(O)c2ccccc12)c1ccc(F)cc1	Marburg entry inh 6.5µM, FMDV antiviral 13µM, HCMV inh -100, HCV inhibitor 11µM, Lassa entry inh 11µM | WI-38 tox inconclusive | PNC inh conf inconclusive | PC3M caspase inconclusive
Nc1ccc(O)c(-c2nc3ccccc3s2)c1	Lassa entry inh inconclusive
Cc1cc(SC(C)C(=O)Nc2ncc(Cl)cc2Cl)nc2ccccc12 (stereo unspecified)	Marburg entry inh inconclusive, HCV inhibitor inconclusive, Lassa entry inh 5.8µM | WI-38 tox inactive | PNC inh conf 11µM | PC3M caspase inactive
Cc1cc(C)c(OCC(=O)OC(C)C(=O)NC2CC2)c(C)c1 (stereo unspecified)	none (no result: Marburg entry inh, Lassa entry inh)
COc1cc2c(c(OC)c1OC)-c1ccc(OC)c(=O)cc1[C@@H](NC(C)=O)CC2	Marburg entry inh inconclusive, HCMV inh -89.2, Lassa entry inh inconclusive | G2M arrest HeLa 0.02
CNS(=O)(=O)c1cccc(C(=O)Nc2cccc(Cl)c2)c1	none | WI-38 tox inactive | PNC inh conf inconclusive | PC3M caspase inactive
Nc1ccc2c(c1)C(=O)C(=O)c1ccccc1-2	Marburg entry inh 5.6µM, FMDV antiviral 5.6µM, HCMV inh -98, HCV inhibitor 2.5µM, Lassa entry inh inconclusive | WI-38 tox 28µM | PNC inh conf 20µM | PC3M caspase inactive
C[C@@H]1CC2C3CCC4=CC(=O)C=C[C@]4(C)[C@@]3(F)[C@@H](O)C[C@]2(C)[C@@]1(O)C(=O)CO (stereo partly specified)	none (no result: FMDV antiviral, HCMV inh, HCV inhibitor, Lassa entry inh)
O=C(NC(CSCc1ccccc1)C(=O)N/N=C/c1ccc(O)cc1O)c1ccc([N+](=O)[O-])cc1 (stereo unspecified)	Marburg entry inh 4.61µM, HCV inhibitor 10µM, Lassa entry inh 9.2µM | WI-38 tox inactive | PNC inh conf inconclusive | PC3M caspase inactive
N=c1c2c(-c3ccccc3)c(-c3ccccc3)n(Cc3ccco3)c2ncn1CCCn1ccnc1	Marburg entry inh 3.55µM, FMDV antiviral inconclusive, HCMV inh -97.5, HCV inhibitor inconclusive, Lassa entry inh 11.2µM | WI-38 tox inactive | PNC inh conf 25.1µM | PC3M caspase inactive
CCCCCCCCCCCCCCCCCC(=O)NCC(COP(=O)([O-])OCC[N+](C)(C)C)OCC (stereo unspecified)	Marburg entry inh 20µM, Lassa entry inh inconclusive (no result: FMDV antiviral, HCMV inh, HCV inhibitor) | G2M arrest HeLa inconclusive
Cc1ccc(OCCn2cc(C(=S)N3CCCC3)c3ccccc32)cc1C	Marburg entry inh 3.16µM, HCMV inh -97.9, HCV inhibitor inconclusive, Lassa entry inh 2.82µM | WI-38 tox inactive | PNC inh conf 7.94µM | PC3M caspase inactive
COCCn1c(SC(C)C(=O)Nc2ncc(Cl)cc2Cl)nc2ccccc21 (stereo unspecified)	Marburg entry inh 2µM, FMDV antiviral inconclusive, HCMV inh -70, HCV inhibitor inconclusive, Lassa entry inh 1.4µM | WI-38 tox inactive | PNC inh conf 13µM | PC3M caspase inactive
COc1ccc(NC(=O)C2=CC(c3ccc4c(c3)OCO4)=NS(=O)(=O)N2C)cc1OC	none (no result: HCV inhibitor)
CC(=O)/C(C#N)=C1\NC(=O)C(Cc2ccc(C)c(C)c2)S1 (stereo unspecified)	Marburg entry inh 0.411µM, HCMV inh -95.4, Lassa entry inh 1.3µM | WI-38 tox inactive | PNC inh conf 7.94µM | PC3M caspase inactive
COc1ccc(CN2CCc3ccccc3C2)c(OC)c1	none
Cc1cc(C(=O)N2CCCC(C(=O)c3cccc(C(F)(F)F)c3)C2)n[nH]1 (stereo unspecified)	HCV inhibitor inconclusive (no result: Marburg entry inh, Lassa entry inh)
CC(=O)Nc1ccc(N2CCc3c(C)c(C#N)c4nc5ccccc5n4c32)cc1	Lassa entry inh inconclusive (no result: FMDV antiviral, HCMV inh)
CN(C)S(=O)(=O)c1ccc2c(c1)/C(=C/c1cc3c([nH]1)CCCC3)C(=O)N2	Marburg entry inh inconclusive, HCV inhibitor inconclusive, Lassa entry inh inconclusive | G2M arrest HeLa inconclusive
CC(/C=C/c1ccccc1)=N/NC(=O)c1cc([N+](=O)[O-])cc([N+](=O)[O-])c1	Marburg entry inh inconclusive, Lassa entry inh inconclusive | WI-38 tox inactive | PNC inh conf inconclusive | PC3M caspase inactive
O=C(NCCO)c1cn(C2CCN(Cc3c(F)cccc3Cl)CC2)nn1	none (no result: Marburg entry inh, HCMV inh, HCV inhibitor, Lassa entry inh)
Nc1cccc(-c2nc3ccc(N)cc3s2)c1	Marburg entry inh 11.2µM, FMDV antiviral inconclusive, HCV inhibitor inconclusive, Lassa entry inh inconclusive | WI-38 tox 28.2µM | PNC inh conf 5.01µM | PC3M caspase inactive
Cc1ccc([C@H]2/C(=C(\O)c3cnn(-c4ccccc4)c3C)C(=O)C(=O)N2CCN2CCOCC2)o1	none (no result: FMDV antiviral, HCMV inh, HCV inhibitor, Lassa entry inh)
CC(C)NC(=O)N1CC[C@@]2(CCCN(S(=O)(=O)c3ccccc3)C2)C1	none (no result: Marburg entry inh, HCMV inh, HCV inhibitor, Lassa entry inh)
O=C1C2CCCN2C(c2ccc(F)cc2)N1c1ccc(Cl)cc1 (stereo unspecified)	HCMV inh -77.1 (no result: Marburg entry inh, Lassa entry inh) | WI-38 tox inactive | PNC inh conf 15.8µM | PC3M caspase inactive
O=C(Nc1ccc(NC(=O)C2CC2)cn1)c1ccccc1Cl	Marburg entry inh inconclusive, HCMV inh inconclusive, HCV inhibitor inconclusive, Lassa entry inh inconclusive | WI-38 tox inconclusive | PNC inh conf 35µM | PC3M caspase inactive
Cc1c(NC(=O)COC(=O)c2cc(-c3ccc(-c4ccccc4)cc3)nc3ccccc23)c(=O)n(-c2ccccc2)n1C	Marburg entry inh 0.58µM, HCMV inh -97, Lassa entry inh 0.89µM | WI-38 tox 7.9µM | PNC inh conf 2µM | PC3M caspase inactive
COc1cc(OC)cc(-c2c(C#Cc3ccsc3)c3cc(-c4cccc5[nH]ccc45)ccc3n2C)c1	none (no result: Marburg entry inh, Lassa entry inh)
Cc1cc(NS(=O)(=O)c2ccc(NC(=O)c3c(F)c(F)c(F)c(F)c3F)cc2)nc(C)n1	HCMV inh inconclusive
CCOc1ccc(-c2noc(CCCC(=O)NCC3CCCO3)n2)cc1OC (stereo unspecified)	none
CCCNC1=C(N(C(C)=O)c2cccc(F)c2)C(=O)c2ccccc2C1=O	Marburg entry inh inconclusive, FMDV antiviral 28.2µM, HCMV inh -99.6, HCV inhibitor 7.94µM, Lassa entry inh inconclusive | WI-38 tox inactive | PNC inh conf inconclusive | PC3M caspase inconclusive
CN(C)C(=O)COC(=O)c1ccccc1Nc1ccc(SC(F)F)cc1	HCMV inh -67, HCV inhibitor inconclusive (no result: Lassa entry inh) | WI-38 tox inactive | PNC inh conf 16µM | PC3M caspase inactive
COc1ccc2cc3cc(C(=O)NCc4ccco4)oc3nc2c1	HCV inhibitor inconclusive, Lassa entry inh inconclusive
COc1ccc(C2=NCC(C)n3c2c2ccc(OC)cc2[n+]3[O-])cc1 (stereo unspecified)	none (no result: Marburg entry inh, FMDV antiviral, HCV inhibitor, Lassa entry inh)
